The panel holds about 79,000 compounds, 15% with a hit somewhere; the sample as a whole holds those more often. Values without a mark were called inactive. Active and inactive are the calls of the source. No stated cut-off is given here; in the data, active means growth inhibition above about 70%; inactive means the rest.

A short description of one test: NCI Yeast Anticancer Drug Screen. Data for the mec2-1 strain (AID 157). The conditions noted are these: S. cerevisiae mec2-1 strain, at 50.0 µM (retest, dose inferred, filed as 5.0), stronger effect = higher value. The essentials:
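Compounds were applied to mec2-1 yeast cells. Their growth was then compared with that of vehicle-treated cultures to give growth inhibition.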
Consider `COC(OC)(c1ccccc1)C(Br)Br`, for which the growth inhibition is 86% (active).
The same measure, in the same setting: for `Cc1ccc(S(=O)(=O)OCCc2ccc(Cl)cc2)cc1` the value was -13%.
The same measure, in the same setting: as for `O=C(CC(=O)c1ccncc1)c1ccccc1`, the figure is 90% (active); as for `CCN1CCC(O)(/C=C/c2ccccc2)C(C(=O)/C=C/c2ccccc2)C1` (stereo not given), 80% (active).
`O=C(O)c1cc(Br)ccc1OCc1ccc(Cl)cc1`: the growth inhibition is 19%.
Take `Cc1ccc(C2COc3cc(O)c(O)cc3C2)cc1` (stereo not given): the growth inhibition was 99% (active).
`COC(=O)c1c2oc3c(C(=O)OC)cccc3nc-2cc(N)c1=O`: the growth inhibition was 56%.
On the same count and under the same terms, as for `CC(=O)NCCN(C)C`, the figure is -4%; as for `N=c1scc(-c2ccccc2)n1/N=C/c1cccnc1`, 96% (active); as for `C(=C/c1ccccc1)/C=N/Nc1ccccc1`, -50%.
As to `OC(Cc1ccc(Br)cc1)CN1CCC(c2ccccc2)CC1` (stereo not given), the growth inhibition is 71% (active).
On to `O=C1C(Cl)=C(Nc2ccc(S(=O)(=O)O)cc2)C(=O)c2ccccc21`, for which the growth inhibition was 100% (active).
Same read-out and setting: as for `CC1(CO)CCCC2(C)C3=C(CCCC3)CCC12` (stereo not given), the figure is 96% (active); as for `Cc1cc2nc(CC(=O)c3ccc4ccccc4c3)c(=O)[nH]c2cc1C`, 9%; as for `CN(CCO)CCn1cnc2c1c(=O)n(C)c(=O)n2C`, 9%.
Take `O=C1c2ccccc2CC(Br)c2ccccc21` (stereo not given): the growth inhibition is 94% (active).
On the same count and under the same terms, as for `Cc1cccc2c(CBr)cc(=O)[nH]c12`, the figure is 98% (active); as for `CC(=O)CC1CCC(=O)/C=C/C(=O)OC(CC(C)=O)CCC(=O)/C=C/C(=O)O1` (stereo not given), 47%.
`CCN(CC)CC(O)c1c(-c2ccccc2)c(-c2ccccc2)c2n1CCC2` (stereo not given): the growth inhibition is 96% (active).
As to `CC1(C)CC[C@]2(C(=O)O)[C@H](O)C[C@]3(C)C(=CC[C@@H]4[C@@]5(C)CC[C@H](OC6OCC(O)C(O)C6OC6OCC(O)C(O)C6OC6OCC(O)C(O)C6O)C(C)(C)[C@@H]5CC[C@]43C)[C@@H]2C1` (stereo not given in full), the growth inhibition was 54%.
Still for that read-out and setting: for `Cc1ccc(NC(=O)/C(CC(=O)c2sc(Nc3ccc(Cl)c(Cl)c3)nc2C)=N\Nc2ccc([N+](=O)[O-])cc2[N+](=O)[O-])c(C)c1` the value was 96% (active); for `CC(=O)N=C1N(/C=C2\C(=O)Oc3ccccc3C2=O)C(=O)/C(=C/c2ccc(Cl)cc2Cl)N1C`, 96% (active).
Same read-out and setting: as for `COC1OC2COC(c3ccccc3)OC2C(NC(=S)SCc2ccccc2)C1O` (stereo not given), the figure is 98% (active).
For the compound `O=C(CCN1CCCCC1)N1CCc2c([nH]c3ccccc23)C1c1cccnc1` (stereo not given), the growth inhibition was 16%.
On the same count and under the same terms, for `Cc1ccc(Sc2ccc(C)cc2[N+](=O)[O-])c([N+](=O)[O-])c1` the value was 35%; for `O=c1c2cc3ccccc3cc2c(=O)n2n1CC=CC2`, 6%; for `ClC(Cl)=C1C(=C(Cl)Cl)C(Cl)(Cl)C1(Cl)Cl`, 99% (active).
Same read-out and setting: for `Cc1c(C(=O)N(CCO)CCO)[n+](=O)c2ccccc2n1[O-]` the value was 7%.
Consider `CN(C)c1cc(N(C)C)c2cc(-c3ccccc3)sc2n1`, for which the growth inhibition is 99% (active).
On to `O=C(Nc1ccccc1O)/C(Cl)=C/Cl`, for which the growth inhibition is 97% (active).
Consider `Cc1ccccc1SCc1nc2ccccc2c(C)[n+]1[O-]`, for which the growth inhibition is 63%.
For the compound `Oc1ccc2c(ccc3ccccc32)c1`, the growth inhibition was 100% (active).
For `O=C1c2ccccc2C(=O)N1C(=NCc1ccccc1)c1ccccc1`, the growth inhibition was 68%.
The same measure, in the same setting: for `Cc1cc(Cl)cc2c1OCN(C)C2` the value was 96% (active); for `CC(C)C(=O)/C=C/c1ccc(Cl)cc1Cl`, 48%.
As for `CC(C)C(=O)c1ccc([N+](=O)[O-])o1`, the growth inhibition is 97% (active).
Still for that read-out and setting: as for `CSc1c(S(C)=O)c2ccccc2n1C` (stereo not given), the figure is 27%; as for `O=C(CCCCN1CCN2c3ccccc3CCC2C1)c1ccccc1` (stereo not given), 53%; as for `COC(=O)c1ccc(C)cc1CC1Cc2cc(C)ccc2C1=O` (stereo not given), 56%.
Take `Cc1cc(Nc2ccc(N=Nc3ccc(O)c4ncccc34)cc2)nc(C)n1`: the growth inhibition is 21%.

Still in this test, the particulars now being: S. cerevisiae mec2-1 strain, at 50.0 µM, stronger effect = higher value.
Consider `COC(OC)(c1ccccc1)C(Br)Br`, for which the growth inhibition is 93.2% (active).
As for `Cc1ccc(S(=O)(=O)OCCc2ccc(Cl)cc2)cc1`, the growth inhibition is -10.3%.
Still for that read-out and setting: as for `O=C(CC(=O)c1ccncc1)c1ccccc1`, the figure is 94.7% (active); as for `CCN1CCC(O)(/C=C/c2ccccc2)C(C(=O)/C=C/c2ccccc2)C1` (stereo not given), 98.2% (active).
With `O=C(O)c1cc(Br)ccc1OCc1ccc(Cl)cc1`, the growth inhibition is 51.2%.
`Cc1ccc(C2COc3cc(O)c(O)cc3C2)cc1` (stereo not given): the growth inhibition was 99.6% (active).
The same measure, in the same setting: for `COC(=O)c1c2oc3c(C(=O)OC)cccc3nc-2cc(N)c1=O` the value was 25.7%; for `CC(=O)NCCN(C)C`, 97% (active); for `N=c1scc(-c2ccccc2)n1/N=C/c1cccnc1`, 86.3% (active).
Still for that read-out and setting: as for `C(=C/c1ccccc1)/C=N/Nc1ccccc1`, the figure is 9.7%.
Same read-out and setting: for `OC(Cc1ccc(Br)cc1)CN1CCC(c2ccccc2)CC1` (stereo not given) the value was 74.5% (active); for `O=C1C(Cl)=C(Nc2ccc(S(=O)(=O)O)cc2)C(=O)c2ccccc21`, 99.6% (active).
Consider `CC1(CO)CCCC2(C)C3=C(CCCC3)CCC12` (stereo not given), for which the growth inhibition was 52.1%.
`Cc1cc2nc(CC(=O)c3ccc4ccccc4c3)c(=O)[nH]c2cc1C`: the growth inhibition is 81.4% (active).
On the same count and under the same terms, as for `CN(CCO)CCn1cnc2c1c(=O)n(C)c(=O)n2C`, the figure is -13.9%; as for `O=C1c2ccccc2CC(Br)c2ccccc21` (stereo not given), 27.4%.
On to `Cc1cccc2c(CBr)cc(=O)[nH]c12`, for which the growth inhibition is 90.1% (active).
Same read-out and setting: as for `CC(=O)CC1CCC(=O)/C=C/C(=O)OC(CC(C)=O)CCC(=O)/C=C/C(=O)O1` (stereo not given), the figure is -13.5%; as for `CCN(CC)CC(O)c1c(-c2ccccc2)c(-c2ccccc2)c2n1CCC2` (stereo not given), 32%; as for `CC1(C)CC[C@]2(C(=O)O)[C@H](O)C[C@]3(C)C(=CC[C@@H]4[C@@]5(C)CC[C@H](OC6OCC(O)C(O)C6OC6OCC(O)C(O)C6OC6OCC(O)C(O)C6O)C(C)(C)[C@@H]5CC[C@]43C)[C@@H]2C1` (stereo not given in full), 57.1%.
Still for that read-out and setting: for `Cc1ccc(NC(=O)/C(CC(=O)c2sc(Nc3ccc(Cl)c(Cl)c3)nc2C)=N\Nc2ccc([N+](=O)[O-])cc2[N+](=O)[O-])c(C)c1` the value was 98.3% (active); for `CC(=O)N=C1N(/C=C2\C(=O)Oc3ccccc3C2=O)C(=O)/C(=C/c2ccc(Cl)cc2Cl)N1C`, 95% (active); for `COC1OC2COC(c3ccccc3)OC2C(NC(=S)SCc2ccccc2)C1O` (stereo not given), 99.3% (active).
Same read-out and setting: as for `O=C(CCN1CCCCC1)N1CCc2c([nH]c3ccccc23)C1c1cccnc1` (stereo not given), the figure is 1.2%.
As for `Cc1ccc(Sc2ccc(C)cc2[N+](=O)[O-])c([N+](=O)[O-])c1`, the growth inhibition is -10.7%.
Still for that read-out and setting: for `O=c1c2cc3ccccc3cc2c(=O)n2n1CC=CC2` the value was 15.9%; for `ClC(Cl)=C1C(=C(Cl)Cl)C(Cl)(Cl)C1(Cl)Cl`, 92.6% (active).
Turning to `Cc1c(C(=O)N(CCO)CCO)[n+](=O)c2ccccc2n1[O-]`, the growth inhibition was -5.35%.
Still for that read-out and setting: for `CN(C)c1cc(N(C)C)c2cc(-c3ccccc3)sc2n1` the value was 17.2%.
Regarding `O=C(Nc1ccccc1O)/C(Cl)=C/Cl`, the growth inhibition was 97.8% (active).
Take `Cc1ccccc1SCc1nc2ccccc2c(C)[n+]1[O-]`: the growth inhibition is 45.2%.
Same read-out and setting: for `Oc1ccc2c(ccc3ccccc32)c1` the value was 97.3% (active); for `O=C1c2ccccc2C(=O)N1C(=NCc1ccccc1)c1ccccc1`, 63.4%.
On the same count and under the same terms, as for `Cc1cc(Cl)cc2c1OCN(C)C2`, the figure is 99.2% (active); as for `CC(C)C(=O)/C=C/c1ccc(Cl)cc1Cl`, 71.8% (active).
`CC(C)C(=O)c1ccc([N+](=O)[O-])o1`: the growth inhibition is 99% (active).
The same measure, in the same setting: for `CSc1c(S(C)=O)c2ccccc2n1C` (stereo not given) the value was -13.2%; for `O=C(CCCCN1CCN2c3ccccc3CCC2C1)c1ccccc1` (stereo not given), 70.9% (active); for `COC(=O)c1ccc(C)cc1CC1Cc2cc(C)ccc2C1=O` (stereo not given), 56.1%.
The same measure, in the same setting: as for `Cc1cc(Nc2ccc(N=Nc3ccc(O)c4ncccc34)cc2)nc(C)n1`, the figure is 52.5%.
